In ChEMBL document CHEMBL3988442, “University of Dundee, Small-Polar-MMV Screening Library” (2021):
About 13,000 (27%) of roughly 48,000 compounds showed an effect of 50% or more. This is one part of the list.

The molecules below were run on Wolbachia pipientis (assay: Anti-Wolbachia Cell-Based Screen). Conditions: 5 µM.
Format: functional
Set-up: scale not given: in the data most compounds retested in dose-response had high values

| Structure (SMILES) | Percent Effect [%] |
| --- | --- |
| O=C(Cc1nc(-c2ccncc2)n[nH]1)NCCCN1CCOCC1 | 108.4 |
| CN(Cc1ccsc1)C(=O)Nc1cccnc1N1CCCC1 | 3.447 |
| Cn1cc(CN2CCCC3(CCN(c4nncs4)C3)C2)cn1.O=C(O)C(F)(F)F (configuration not stated) | -2.653 |
| Cc1nnc(SCCC(=O)N(C)Cc2ccc(Cl)s2)[nH]1 | 6.778 |
| CCCN(CC)c1ccc(C(=O)N2CCCC2c2cnn(C)c2)cn1 (configuration not stated) | 104.2 |
| Cc1cc(C)n(CC2CN(CC(=O)N3CCNC3=O)CCO2)n1 (configuration not stated) | 88.91 |
| CC(C)n1cnc(-c2nc(C(=O)N3CCCC3)c3ccccn23)c1 | -0.8191 |
| O=C(NCc1nc(C2CC2)no1)N1CCOC(c2cccc(F)c2)C1 (configuration not stated) | -4.4 |
| O=C(CSc1ccc(F)cc1)NS(=O)(=O)c1ccc2c(c1)OCCO2 | -12.15 |
| Cl.O=C(c1ccnc(C2CCNCC2)c1)N1CCCOCC1 | 107.9 |
| Cc1nccn1CCC1CCCCN1Cc1ccc2c(c1)OCCO2 (configuration not stated) | 18.54 |
| Cn1nc(C(=O)N2CCC(Oc3ccc(C#N)cn3)CC2)ccc1=O | 4.281 |
| COCC1c2nnn(C)c2CCN1C(=O)Cc1ccc2c(c1)OCO2 (configuration not stated) | 20.75 |
| CN1CCCC(c2nccnc2-c2cccc(Cl)c2)C1 (configuration not stated) | 117.7 |
| Cc1ccccc1C(=O)N1C[C@@H]2OCCN(c3ncccn3)[C@@H]2C1.O=C(O)C(F)(F)F | 105.7 |
| O=C(c1cccc2c1OCO2)N1CCCCC1Cn1cccn1 (configuration not stated) | -4.366 |
| CC(=O)N1C[C@H]2CN(CC3CC3)C(=O)[C@H]2C1 | -8.606 |
| Cc1csc(CNc2cnn(CC(C)C)c2)n1 | -6.579 |
| COc1ccc(C)cc1CCNS(C)(=O)=O | 4.512 |
| N#Cc1ccccc1CN1CCC(c2nccn2CC2CCC2)CC1 | 43.99 |
| CC(NC(=O)Cc1ccon1)c1ccc(OCC2CC2)c(F)c1 (configuration not stated) | 0.6015 |
| Cc1ccc(CN2CC[C@H]3OCC[C@@H](C(=O)NCC4CC4)[C@@H]3C2)s1.O=C(O)C(F)(F)F | -8.513 |
| CSCCC(C)(O)CNC(=O)c1ccsc1 (configuration not stated) | -0.07665 |
| O=C1C(Nc2ccc3nccnc3n2)CCN1c1ccccc1F (configuration not stated) | -13.15 |

| Structure (SMILES) | Percent Effect [%] |
| --- | --- |
| Cc1ccc(-c2ccsc2C(=O)NC2CCS(=O)(=O)C2)cc1 (configuration not stated) | -8.809 |
| CC(=O)N1CC[C@H]2NC(=O)N(Cc3ccccc3)C(=O)[C@H]21 | 6.922 |
| O=c1oc(-c2ccc(F)cc2)nn1CN1CCN(CC2CC2)CC1 | 89.16 |
| Cc1ccc(CN2CCn3cc(CN(C)Cc4ccco4)nc3C2)o1.O=C(O)C(F)(F)F.O=C(O)C(F)(F)F | 18.64 |
| CN(CC1(CO)CC1)C(=O)C1CCC(=O)N(Cc2ccc(Cl)cc2)C1 (configuration not stated) | -2.442 |
| CN(C)C(=O)CSc1nnc(CCNC(=O)OC(C)(C)C)o1 | 15.65 |
| CSC1(CNC(=O)NC(C)c2ccc(F)c(F)c2)CCOCC1 (configuration not stated) | -14.87 |
| CC(=O)N1CC(=O)N(c2cnn(C)c2)CC12CCN(Cc1cccs1)C2.O=C(O)C(F)(F)F (configuration not stated) | 106.8 |
| CNC(=O)CCCNCc1c(C(C)C)nn(C)c1N(C)C | -0.6366 |
| O=C(O)C(F)(F)F.O=C(c1cccnc1)N1CCCC2(COCCN(c3ccccc3)C2)C1 (configuration not stated) | 104.3 |
| CCS(=O)(=O)N1CC[C@H]2O[C@@H](c3nnc(C)o3)CC[C@H]21 | -3.387 |
| CCOC(C)C(=O)Nc1cc(S(=O)(=O)NC2CC2)ccc1F (configuration not stated) | 0.6608 |
| CCn1nc(C)c(C(C)Nc2cc(C3CCNCC3)nc(C)n2)c1C (configuration not stated) | 97.89 |
| CCNc1ccnc(NC2CCN(S(C)(=O)=O)CC2)n1 | 1.929 |
| Cc1ccsc1C(=O)N1CCC(c2nccn2Cc2ccncc2)CC1 | -26.92 |
| Cc1ccc(C(=O)N2CC[C@H]3[C@H]2CCN3CC2CCOCC2)cc1F.O=C(O)C(F)(F)F | 1.153 |
| CN(C)c1cc2c(nn1)CCN(C(=O)C1CCc3ccccc31)C2 (configuration not stated) | -4.6 |
| Cn1cc(CN2CCC(F)(F)C3(CCN(c4ccccn4)C3)C2)cn1.O=C(O)C(F)(F)F.O=C(O)C(F)(F)F (configuration not stated) | 97.58 |
| CN(C)C[C@H]1C[C@@H]2CN(C(=O)c3ccco3)C[C@@H]2O1 | -6.391 |
| CCNC(=O)NC(C)(C)C(=O)NCCc1csc2ccccc12 | 9.687 |
| CN(C)S(=O)(=O)N(C)C(c1cccnc1)c1ccc(F)c(F)c1 (configuration not stated) | 6.924 |
| CN(C)[C@@H]1CN(C(=O)c2cc3cccc(F)c3[nH]2)C[C@H]1O | 116.9 |
| c1ccc(OCCCNCCn2cccn2)cc1 | 7.776 |
